Experimental data as given in PubChem BioAssay AID720519 (National Center for Advancing Translational Sciences (NCATS), 2013).
Inconclusive results are not listed. The source made the active and inactive calls. Calls follow the shape of the dose curve; as a rule, active = well fitted activation curve with a large enough effect; inconclusive = small, poorly fitted or top-dose-only effect; inactive = flat fitted curve, though single readings scatter.

assay: qHTS for Inhibitors of Cell Surface uPA Generation: Confirmatory Assay for Cherry-picked Compounds; conditions: cell surface uPA activity generation, qHTS confirmation; series mostly up to 115 µM
Summary of the method: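 RAW 264.7 cells at 4000/well, incubated overnight, then treated with compounds. After 24 h at 37 C, viability was read by ATPlite luminescence. An increase in signal indicates blocked uPA-dependent LF entry.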

Potency, inactive:
CCc1ccc(NCc2nc(-c3ccccc3)no2)cc1, O=[N+]([O-])c1cccc(-c2noc(-c3cccs3)n2)c1, CC1(c2cccc([N+](=O)[O-])c2)CC(C)(C)N(C(=O)c2ccccc2)c2ccccc21 (stereo not drawn), Cc1nn(-c2ccc(F)cc2)c(C)c1NS(=O)(=O)c1ccc(Cl)cc1, O=C(c1cc(COc2c(F)cccc2F)on1)N1CCc2ccccc2C1, CCC(NC(=O)Cc1c(C)c2c(cc(C)c3c(C)c(C)oc32)oc1=O)C(=O)O (stereo not drawn), C[C@H](CO)N1C[C@H](C)[C@H](CN(C)S(=O)(=O)c2cn(C)cn2)Oc2ccc(NC(=O)Nc3ccc(C(F)(F)F)cc3)cc2CC1=O, C=CCn1c(SCc2ccc(C(=O)NCCO)cc2)nc2ccccc2c1=O, CCOC(=O)[C@H]1[C@H]2COc3ccc(Br)cc3[C@@H]2N2C(=O)c3c(C)cc(C)cc3NC(=O)[C@@]12C, CCOc1ccc(Cl)cc1/C=N/NC(=O)c1ccccc1, CCCCn1c(N)c(N(Cc2ccccc2OC)C(=O)COc2ccc(C)cc2)c(=O)[nH]c1=O, COc1ccc(C(=O)N2CCN(c3ccc(C(C)=O)cc3)CC2)cc1S(=O)(=O)N1CCCC1, COc1ccc(C(=O)N[C@H](C(=O)NCc2cccs2)C(C)C)cc1, O=C(O)CC1(CC(=O)NCc2ccc(Cl)cc2)CCCCC1, CCC(=O)N(Cc1cc2ccc(C)cc2[nH]c1=O)c1ccccc1OC, Cc1[nH]c2ccccc2c1C(=O)C(C)OC(=O)c1ccccc1NCCO (stereo not drawn), COc1ccc(CNCCC2(C(C)C)CCOC(C)(C)C2)cc1 (stereo not drawn), Cc1cc(C)cc(NC(=O)Cc2ccc(NC3=NC4CS(=O)(=O)CC4S3)cc2)c1 (stereo not drawn), CCC(CC)Nc1ccc(C(CC(N)=O)NC(=O)Cc2ccc(Br)cc2)cc1[N+](=O)[O-] (stereo not drawn), COc1ccc(NC(=O)CCNS(=O)(=O)c2ccccc2F)cc1S(=O)(=O)N1CCOCC1, CC(=O)Nc1sc(C)c(C)c1C(=O)OCC(=O)NC(C)c1ccccc1 (stereo not drawn), COc1ccc(C)cc1NC(=O)CSCc1cc(=O)n2c(C)csc2n1, Cc1cc(NC(=O)COc2cccc([N+](=O)[O-])c2)no1, COc1cc(/C=N/NC(=O)c2ccncc2)ccc1O, COc1ccc(C(=O)NNC(=O)Cc2ccc(Cl)cc2)cc1, Cc1ccc(NC(=O)C(C)S)cc1 (stereo not drawn), O=C(c1cc(COc2ccc(F)cc2Cl)on1)N1CCCCCC1, CC(=O)c1c(C)n(-c2ccccc2Br)c2ccc(O)cc12, CCOC(=O)Oc1c(OC)cc(C(=O)O[C@@H]2C[C@@H]3CN4CCc5c([nH]c6cc(OC)ccc56)[C@H]4C[C@@H]3[C@H](C(=O)OC)[C@H]2OC)cc1OC, CN(CC(=O)NCCCn1ccnc1)S(=O)(=O)c1ccc(Cl)cc1, CC(C)(C)OC(=O)NCCCCCNC(=O)c1[nH]cnc1C(=O)Nc1ccc(Cl)cc1, Cc1ccsc1/C=C(\C#N)C(=O)NC1CCS(=O)(=O)C1 (stereo not drawn), CCOC(=O)N1CCN(C(=O)c2ccc3c(c2)sc2nc(-c4ccc(OC)cc4)cn23)CC1, COc1cc(C2/C(=C(\O)c3ccc4c(c3)CC(C)O4)C(=O)C(=O)N2CC2CCCO2)cc(OC)c1OC (stereo not drawn), COc1ccc(C2=NOC(CNC(N)=S)C2)cc1 (stereo not drawn), O=C(Nc1ccc(Cl)cc1)Nc1nnc(-c2ccncc2)s1, Nc1ccc(S(=O)(=O)c2ccccc2)nc1, O=c1[nH]c2c(s1)C(c1ccc(O)cc1)C1C3CCC(C3)C1S2 (stereo not drawn)
